# High-throughput results: PubChem, several laboratories
# A selection: hits, their analogues and other compounds. The true share with any hit is near 1.1%.
# Sa ugtP lethal = kills S. aureus RN4220 lacking UgtP. S. aureus RN4220 ugtP deletion, OD600 growth, 16 h. growth inhibition, % (concentration not given with the values). AID 1259309. 330,000 tested, 0.54% active; in the data active means growth inhibition above about 68%;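 further: plate controls were untreated wells for no effect and antibiotic for full effect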
# Mtb hypoxia rep = inhibitors of hypoxia-regulated fluorescent reporter in Mycobacterium tuberculosis; fluorescence inhibition, % (concentration not given with the values); M. tuberculosis hypoxia-regulated fluorescent reporter, fluorescence; 300,000 tested, 0.1% active; AID 1159583; in the data active means fluorescence inhibition mostly above about 23%, no sharp cut-off; inactive means mostly below about 17%
# Sa RN4220 lethal = kills Staphylococcus aureus RN4220. inhibition, % (no concentration beside the values). S. aureus RN4220 growth, OD600, 16 h. 330,000 tested, 0.33% active. AID 1259311; in the data active means inhibition above about 85%;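 further: plate controls were untreated cells for no effect and reference antibiotic for full effect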
# SSB-PriA inh = inhibitors of Klebsiella pneumoniae PriA binding to SSB C-terminal tail. AlphaScreen SSBct-PriA binding, biotinylated peptide. inhibition, % at 33 µM. 430,000 tested, 0.6% active. AID 1272365; in the data active means inhibition mostly above about 37%, no sharp cut-off; inactive means mostly below about 20%;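 further: plate controls were negative control peptide for no effect and reference peptide for full effect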
# The depositor's hits bear a star; . = no result shown; ! = a repeat was not active.
SMILES,Sa ugtP lethal,Mtb hypoxia rep,Sa RN4220 lethal,SSB-PriA inh
COc1ccc(NC(=O)c2c(-c3c(F)cccc3Cl)noc2C)cc1[N+](=O)[O-],.,.,.,66*
O=C(Cn1cnc2ccccc21)N1CCN(c2ccc(-n3ccnc3)nn2)CC1,.,.,.,-33
Cc1ccc(N2CCn3c2nn(CC(=O)N2CCC(Cc4ccccc4)CC2)c(=O)c3=O)cc1,.,.,.,-4
c1ccc(-c2nccc(-c3ccco3)n2)nc1,4,4,10,72*
CCCCn1c(=O)[nH]c(=O)c2c1nc(-c1ccc(CC)c([N+](=O)[O-])c1)n2C,-68,3,2,.
O=C(Nc1nc(-c2cc(Cl)sc2Cl)cs1)c1ccc(Br)s1,2,1,9,44*!
COC(=O)c1c(NC(=O)CCCC(=O)O)sc2c1CCC2,-4,3,8,73*
O=C(Nc1nnc(-c2cccs2)o1)c1cccc(Oc2ccccc2)c1,100*,5,99*,-9
Cc1ccccc1-c1nc(C#N)c(N2CCOCC2)o1,.,.,.,70*
O=C(NC(=S)Nc1ccc(N2CCOCC2)cc1)c1ccc(Cl)cc1,87*,26,3,6
O=C(NCCCn1ccnc1)C(=O)NCc1ccc2c(c1)OCO2,.,.,.,-8
Cc1cc(C(=O)NCCn2nc(-c3cccnc3)n(C3CC3)c2=O)c(C)o1,.,.,.,-3
Cc1nnc(SCC2=C(C(=O)O)N3C(=O)C(NC(=O)Cn4nc(C(F)F)c(Cl)c4C)C3SC2)s1 (configuration not stated),100*,.,100*,0
CCN(CC)CCNc1ccc(C)c2sc3ccc(O)cc3c(=O)c12,.,.,.,68*
CCCN1CCCc2cc(CCNS(=O)(=O)c3ccc(Cl)cc3)ccc21,.,.,.,62*
CC(=O)OCC1=C(C(=O)O)N2C(=O)C(NC(=O)CCn3nc(C)c(Cl)c3C)C2SC1 (configuration not stated),99*,.,99*,-6
c1ccc(CNc2nc(NCc3ccccc3)c3ccccc3n2)cc1,101*,-2,92*,8
COc1ccc(-c2csc(NC(=O)CSc3ccc(F)cc3)n2)c(OC)c1,.,.,.,-9
CC(C)(C)c1csc(NC(=O)c2ccc(N3CCOCC3)c([N+](=O)[O-])c2)n1,.,.,.,39*
O=c1c(NCc2ccc(Cl)cc2)nccn1-c1cccc(C(F)(F)F)c1,.,.,.,54*
Cc1cc(=O)[nH]c(NN=Cc2c(O)n(-c3ccccc3)c(=O)c3ccccc23)n1,.,.,.,85*
O=C(O)CNc1c([N+](=O)[O-])cc(C(F)(F)F)cc1[N+](=O)[O-],.,.,.,19
O=C(Cn1c(=O)oc2ccccc21)NCCn1ccnc1-c1ncccn1,.,.,.,99*
O=C(Nc1ccccc1F)c1cc(C2CCN(C(=O)c3cccs3)CC2)[nH]n1,.,.,.,2
Cc1ccc(-c2ccc(=O)n(CCNC(=O)Nc3cccc(C(F)(F)F)c3)n2)cc1,.,.,.,7
SMILES,Sa ugtP lethal,Mtb hypoxia rep,Sa RN4220 lethal,SSB-PriA inh
O=C(Cn1c(=O)n(Cc2ccccc2)c(=O)c2ncccc21)Nc1cc(C(F)(F)F)ccc1Cl,.,.,.,-12
CCOC(=O)C1=CN(Cc2cccc(F)c2)S(=O)(=O)NC1c1cccc(OC)c1 (configuration not stated),13,6,4,47*
O=C(NCC1(O)Cc2ccccc2C1)C1COc2ccccc2O1 (configuration not stated),.,.,.,-4
COc1ccccc1NC(=O)Nc1nc(CC(=O)Nc2ccc(F)cc2)cs1,-12,-6,-4,-4
COc1ccc(C(=O)/C=C2/C(=O)Nc3ccccc32)cc1,99*,5,97*,-5
O=C(NC1CCCC1)N[C@H]1CC(=O)N(c2ccc(Cl)cc2)C1,.,.,.,-1
O=C(NN=Cc1c(O)ccc2ccccc12)c1cccc(C(F)(F)F)c1,100*,8,54,-27
CS(=O)(=O)Nc1ccccc1C(=O)OCC(=O)N1CCC(c2ccccc2)=N1,5,33*,4,-5
COc1ccc(-n2sc3c(c2=S)-c2cc(OC)ccc2NC3(C)C)cc1,84*,.,-5,67
O=C(NN=Cc1ccc([N+](=O)[O-])cc1)c1ccncc1,6,11,-1,-6
O=C1c2cccnc2-c2ncccc21,15,-1,17,37*!
CCCCc1ccc(NC(=S)Nc2ccc(Nc3ccc(OC)cc3)cc2)cc1,-5,10,-1,84*
O=C1OCCN1N=Cc1ccc([N+](=O)[O-])o1,100*,-21,100*,-12
Cc1cc(C)c2nc(N(CCCN(C)C)C(=O)c3ccc4c(c3)CCCC4)sc2c1,-24,19,-15,43*
O=c1[nH]sc2ccccc12,11,-1,-2,-6
Clc1ccc(CCC(Cn2ccnc2)Sc2c(Cl)cccc2Cl)cc1 (configuration not stated),98*,.,99*,3
CCCCn1c(N)c(N(CCOC)C(=O)CSCc2cccc(C)c2)c(=O)[nH]c1=O,6,3,3,49*
CC(CCc1ccccc1)NC(=O)Nc1c[nH]c2ccccc12 (configuration not stated),.,.,.,39*
CN1C(=O)C(C)(C)COc2ccc(NC(=O)Nc3ccc4c(c3)OCO4)cc21,.,.,.,-17
CCOC(=O)C(=NNc1ccccc1)c1csc(Nc2ccccc2)n1,93*,-1,92*,1
CS(=O)(=O)c1ccc(C(=O)Nc2nnc(Cc3cccs3)o2)cc1,.,.,.,64*
CCCCCOc1ccc(NC(=O)c2ccc(Br)o2)cc1,.,.,.,-16
Cc1nn(C)c(C)c1S(=O)(=O)NCC[C@H](O)c1ccc2c(c1)OCO2,.,.,.,-10
Cc1cc(Br)ccc1NC(=O)c1ccc(N2CCCCS2(=O)=O)cc1,.,.,.,-8
Brc1ccc(CSc2nccn2-c2ccccc2)cc1,24,.,8,59*
SMILES,Sa ugtP lethal,Mtb hypoxia rep,Sa RN4220 lethal,SSB-PriA inh
C#CCOCCOCCOCCNc1nc(N2CCN(C(=O)CCCCCCCCCCNC(=O)[C@H]([C@@H](C)CC)n3cc(CCCCN=C(N)N)nn3)CC2)nc(N2CCN(C(=O)CCCCCCCCCCNC(=O)[C@H](CO)n3cc(CCCCCN)nn3)CC2)n1,.,.,.,39*
Cc1ccnc(Nc2ccc(NCCNC(=O)Nc3cccc(C(F)(F)F)c3)nn2)c1,.,.,.,32*
Cc1cccc(Cn2cnc3c(cnn3CCNC(=O)c3ccc4c(c3)OCO4)c2=O)c1,.,.,.,12
COC(=O)c1cc2c(-c3ccccc3)c(C)c3ccccn3c-2c1C(=O)OC,-39,18,-15,66*
COc1ccc2c(c1)NC(C)(C)C=C2C,-4,4,5,9
COc1ccc(CCNC(=O)Nc2ccn3nccc3c2)cc1,.,.,.,-1
CCCOc1ccc(C2C(C(=O)c3cc4ccccc4o3)=C(O)C(=O)N2c2cc(C)on2)cc1OC (configuration not stated),100*,-6,99*,6
